About 14,000 (4.5%) of roughly 310,000 compounds showed an effect of 50% or more. The effect is printed as a negative number. Many of the other results were omitted from the sample, so strong results are more common in it than they were.
What follows are compounds tested against human ether-à-go-go-related gene (hERG) potassium channel (human, UniProt Q12809) (assay: primary screen, population patch clamp on CHO cells stably expressing hERG; higher = less effect of the substance).
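Also: peak tail current of the secondary pulse compared with the same well before compound.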

human ether-à-go-go-related gene (hERG) potassium channel, sequence (Q12809 whole entry, looked up): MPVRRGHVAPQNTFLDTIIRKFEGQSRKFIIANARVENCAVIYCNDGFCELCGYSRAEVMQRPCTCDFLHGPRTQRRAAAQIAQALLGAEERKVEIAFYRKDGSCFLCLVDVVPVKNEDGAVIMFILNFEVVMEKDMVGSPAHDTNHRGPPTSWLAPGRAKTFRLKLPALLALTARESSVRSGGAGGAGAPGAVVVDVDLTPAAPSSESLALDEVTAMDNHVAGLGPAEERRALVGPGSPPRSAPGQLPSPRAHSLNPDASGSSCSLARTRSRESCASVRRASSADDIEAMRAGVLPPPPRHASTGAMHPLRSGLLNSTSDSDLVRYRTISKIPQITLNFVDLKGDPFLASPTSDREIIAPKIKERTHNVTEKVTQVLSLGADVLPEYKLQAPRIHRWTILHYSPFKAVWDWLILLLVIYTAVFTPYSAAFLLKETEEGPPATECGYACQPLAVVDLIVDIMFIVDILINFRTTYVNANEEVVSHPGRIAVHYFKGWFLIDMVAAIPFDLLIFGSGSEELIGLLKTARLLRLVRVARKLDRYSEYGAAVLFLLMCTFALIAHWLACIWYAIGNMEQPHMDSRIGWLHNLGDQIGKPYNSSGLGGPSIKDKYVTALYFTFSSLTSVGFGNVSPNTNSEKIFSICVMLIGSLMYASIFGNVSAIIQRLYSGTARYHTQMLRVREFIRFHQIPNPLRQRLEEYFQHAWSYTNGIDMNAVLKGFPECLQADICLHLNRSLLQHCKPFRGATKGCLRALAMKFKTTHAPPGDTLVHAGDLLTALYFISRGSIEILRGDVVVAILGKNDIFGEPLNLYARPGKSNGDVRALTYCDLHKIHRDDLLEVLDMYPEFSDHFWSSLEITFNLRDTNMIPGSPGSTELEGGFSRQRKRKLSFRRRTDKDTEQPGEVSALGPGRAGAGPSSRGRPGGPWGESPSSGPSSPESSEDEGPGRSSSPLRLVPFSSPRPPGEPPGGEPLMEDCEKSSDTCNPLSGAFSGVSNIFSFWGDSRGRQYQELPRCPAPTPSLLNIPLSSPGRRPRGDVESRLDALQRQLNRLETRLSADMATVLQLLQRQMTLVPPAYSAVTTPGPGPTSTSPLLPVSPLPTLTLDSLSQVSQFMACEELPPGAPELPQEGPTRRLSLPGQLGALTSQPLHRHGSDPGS

Structure (SMILES)	hERG current change (%, negative = inhibition) at 10uM
CN(C)CCCn1c(SCC(=O)N2CC(=O)Nc3ccccc32)nc2ccccc2c1=O	-17.6%
CCc1ccc(NC(=S)N(CCN2CCCCC2)Cc2ccco2)cc1	-75.4%
O=C(CN(CCc1ccccc1)C(=O)c1csnn1)NC1CCCC1	-4.71%
COc1cccc(C(=O)NCCSCc2c(F)cccc2Cl)c1	-29%
Cc1cccc(CCN2C(N(C)C)=NC[C@@H]2C)c1	-7.74%
CC1CC(C)CN(c2ncnc3c2cnn3-c2ccc(Cl)cc2)C1 (stereo not shown)	3.17%
Cc1cc(-c2n[nH]c(=S)n2/N=C/c2ccco2)n[nH]1	7.99%
CCOc1ccc(NC(=O)CSc2ccc3nnc(-c4ccccn4)n3n2)cc1	-54.3%
c1ccc(CCc2cn(C[C@H]3CC[C@@H]([C@@H]4CC[C@H](Cn5cc(CCc6ccccc6)nn5)O4)O3)nn2)cc1	-38.2%
O=C(NCC1CCCN(C(=O)c2cscn2)C1)c1ccc(-c2ccccc2)cc1 (stereo not shown)	-15.1%
COc1ccc(OCc2nc(N)nc(Nc3ccccc3)n2)cc1	-4.98%
Cc1[nH]c(-c2ccc(F)cc2)cc1C(=O)N1CCN(c2ccc(Cl)cc2)CC1	-13.4%
CCCCCCC1CC(C)(/C(C)=N/NC(N)=O)OC1=O (stereo not shown)	-50.1%
CCNc1nc(NCC)nc(N/N=C/c2ccc([N+](=O)[O-])o2)n1	-50.8%
Cc1ccc(C(=O)Nc2cccc(C(F)(F)F)c2)cc1Nc1ccccn1	-67.4%
CCOC(=O)COc1ccc(S(=O)(=O)N2CCN(c3ccc(OC)cc3)CC2)cc1	0.759%
CN(C)CCCOc1cccc(Oc2ccccc2)c1.O=C(O)C(=O)O	-34.5%
COC(=O)c1ccc(CNC(=O)C2CCC(=O)N(Cc3cccc(F)c3)C2)cc1 (stereo not shown)	-12.7%
CCOc1ccc(CCNC(=O)COC(=O)c2ccc(S(=O)(=O)N3CCCC3)cc2)cc1OCC	25.7%
COc1cc2c(cc1OC)-c1cc(OCCN3CCOCC3)nc(=O)n1CC2	-11.5%
O=[N+]([O-])c1ccccc1S(=O)(=O)Oc1ccc(C(=S)N2CCOCC2)cc1	-75%
C1CCc2c(nc3nnnn3c2N2CCOCC2)C1	-3.03%
Cc1nc2ccc(NC(=O)c3cc(Cl)ccn3)cc2s1	17.4%

Structure (SMILES)	hERG current change (%, negative = inhibition) at 10uM
CC(C)(C)c1cc(C(=S)N2CCN(CCO)CC2)cc(C(C)(C)C)c1O	-26.6%
CCOC(=O)C1CCN(S(=O)(=O)c2ccc(Cl)nc2)CC1	-2.6%
COc1cc(OC)cc(C(=O)Nc2ccc(CN3CCCCC3)cc2)c1	-14.7%
O=C(/C=C\c1cccs1)N1CCN(Cc2ccc3c(c2)OCO3)CC1	-57.8%
Cc1ccc(-c2nc(CNC(=O)c3ccco3)cs2)cc1	-13.6%
COc1ccc(NC(=O)CN2CCN(CC(=O)Nc3ccccc3F)CC2)c(OC)c1	-63.5%
Cc1c(C)n(C)c2ccc(C(=O)NCCCN3CCCCC3C)cc12 (stereo not shown)	-19.6%
COc1ccc(CCN(Cc2cc3cc(C)ccc3[nH]c2=O)C(C)=O)cc1OC	-6.87%
COc1ccc(Cl)cc1NC(=O)CN1CCC(n2nnc3ccccc32)CC1	-10.4%
O=C(OC1Cn2c(=O)ccc(=O)n2C1)c1ccc([N+](=O)[O-])cc1	-12.8%
CCN(CC)S(=O)(=O)c1ccc(OC)c(NC(=O)CSc2cc(Cl)ccc2Cl)c1	-2.76%
Cc1ccc(NCc2nnc(SCC(=O)Nc3nnc(C)s3)n2C)cc1	-1.72%
CCOC(=O)C1(CCOc2ccccc2)CCN(Cc2ccccc2OC)CC1	-71.4%
Cl.N=c1n(Cc2ccc(Cl)cc2)c2ccccc2n1CC(O)COc1ccccc1 (stereo not shown)	-68.2%
Cc1ccc(NC(=O)c2cccc(C(F)(F)F)c2)cc1NC(=O)c1[nH]cnc1C(N)=O	-1.07%
Cc1ccc(COCCN2CCN(S(=O)(=O)c3ccc(C)cc3)CCC2=O)cc1	6.17%
Cc1ccc(N(CC(=O)NCCc2ccccc2)C(=O)c2csnn2)cc1	-15.4%
O=C(CSc1nnc(-c2ccco2)n1Cc1ccccc1)NC(=O)NCc1ccco1	-74.7%
C=CCn1c(CCNC(=O)c2cccs2)nnc1SCC(=O)Nc1cccc(F)c1	-34.6%
O=c1cc2c(nn1Cc1ccc(Cl)cc1)-c1ccccc1CC2	-13.6%
COc1ccc(CN2CCCC(CO)(Cc3ccc(F)cc3)C2)c(OC)c1OC (stereo not shown)	-71.1%
COC(=O)CSC1=C(C#N)C(c2cccc(F)c2)CC(=O)N1 (stereo not shown)	9.97%
C=CC(C)(C)c1[nH]cnc1/C=C1\NC(=O)C(C(C)C)NC1=O (stereo not shown)	3.54%

Structure (SMILES)	hERG current change (%, negative = inhibition) at 10uM
Cc1ccc(S(=O)(=O)N(Cc2cccc(F)c2)C(=O)N2CCN(C)CC2)cc1	33.1%
CC(=O)c1ccc(N2CCN(S(=O)(=O)c3csc(C(N)=O)c3)CC2)cc1	-26.1%
O=c1[nH]c(N2CCN(c3ccccc3)CC2)nc2c1CCCC2	2.28%
COc1cc(/C=N/n2c(C)nc3ccccc3c2=O)ccc1O	4.55%
O=C(CCc1c[nH]c2ccccc12)OCc1ccc(Br)cc1	10.2%
O=C(Nc1ccnn1C1CCN(C(=O)c2ccc(Cl)cc2)CC1)C1CC1	-24.2%
Oc1ccc(/C=N/NP(=S)(c2ccccc2)c2ccccc2)cc1	-3.89%
COc1ccc(C(=O)C2CCCN(C(=O)Cn3nc(C)cc3C)C2)cc1F (stereo not shown)	-17.4%
CCCCNC(=O)C1CCN(S(=O)(=O)c2ccc3c(c2)CC(C)N3C(=O)C2CC2)CC1 (stereo not shown)	1.16%
CCn1c(SCc2nc(-c3ccccc3)no2)nnc1-c1ccco1	-36.3%
O=C(CSc1nnc(-c2ccccn2)n1Cc1ccco1)c1ccccc1	-42.5%
CCOc1cc(/C=C2/C(=N)N3C(=NC2=O)SN=C3S(=O)(=O)C(C)C)ccc1OC(=O)c1ccco1	3.02%
CCOc1ccc(C(=O)O/N=C(\N)c2ccc([N+](=O)[O-])cc2)cc1OCC	-6.93%
CN(C)CCn1c2c(c(SCC(=O)Nc3ccc4c(c3)OCCO4)nc1=O)CCC2	-16.1%
COc1cc(NC(=O)CCN2CCN(c3ccccc3F)CC2)cc(OC)c1	-56.6%
CC1=C(C(=O)OCCc2ccccc2)C(c2ccsc2)NC(=O)N1C (stereo not shown)	-10.9%
COCCn1c(SCC(=O)Nc2ccc(N3CCOCC3)cc2)nc2ccccc21	-4.58%
C/C(CC(=O)Nc1ccc([N+](=O)[O-])cc1)=N/NC(=O)C1C2CCCCC21 (stereo not shown)	-21.7%
O=S(=O)(c1cccc(-c2n[nH]c(=S)o2)c1)N1CCOCC1	14.9%
CCn1c(O)c(/C(C)=N/N2CCCCC2c2cccnc2)c(=O)[nH]c1=S (stereo not shown)	-55.2%
O=C(NCCN1CCN(C(=O)c2cccs2)CC1)c1cccs1	-35.8%
CN(C)CCOCCSc1ccc(Cl)cc1.O=C(O)C(=O)O	-37.3%
O=C(NCc1ccccn1)c1cccc(NS(=O)(=O)c2ccc(Br)cc2)c1	-19.8%

Structure (SMILES)	hERG current change (%, negative = inhibition) at 10uM
c1coc(C2Nc3ccccc3C3OCCC23)c1 (stereo not shown)	6.63%
CN(C)C(=S)SCC(=O)Nc1cccc(C(F)(F)F)c1	-54.6%
CCOc1cc(/C=C(/C#N)c2nc3ccccc3[nH]2)ccc1OCc1ccc(C(=O)O)o1	3.75%
O=C(CSc1nc2ccccc2nc1N1CCOCC1)N1CCN(c2ccccc2)CC1	-39.2%
C=CCn1c(SCCN2CCCCC2)nc2c1c(=O)[nH]c(=O)n2C	-47.3%
CCc1ccccc1NC(=O)COC(=O)c1c(C)nsc1NC	-2.87%
O=C(NC(NC1CCS(=O)(=O)C1)C(=O)c1ccccc1)c1ccc(Cl)cc1 (stereo not shown)	-51.6%
COc1cccc(NC(=O)c2sc3ncn(CC(=O)N4CCN(c5ccccn5)CC4)c(=O)c3c2C)c1	-0.877%
NC(=O)c1ccsc1NC(=O)COC(=O)c1cnccn1	2.13%
CC(=O)n1nc(-c2cccnc2)nc1N	-7.75%
O=C(O)c1nccnc1C(=O)Nc1ccc(Cl)cn1	17.6%
C/C(=N\OC(=O)c1c(-c2ccccc2Cl)noc1C)c1nccs1	-2.44%
O=C(NCC(=O)N1CCN(c2ncc(C(F)(F)F)cc2Cl)CC1)c1ccc(Br)o1	-50.6%
COC(=O)C1=C(c2ccc(Cl)c(C(F)(F)F)c2)C[C@@H]2CC[C@H]1N2C(=O)NCC1CC1	-16.3%
OC(CNCc1ccccc1F)(c1ccc(F)cc1)c1ccc(F)cc1	-26.7%
Cl.c1ccc(CNc2ncnc3ccccc23)cc1	4.3%
Cc1ccc(CC(=O)Nc2cccc([N+](=O)[O-])c2)cc1	15.8%
Cc1ccc(C(=O)NCCc2nc3ccccc3[nH]2)cc1[N+](=O)[O-]	-31.8%
CCCC(c1nnnn1Cc1ccc(F)cc1)N1CCN(C2CCCCC2)CC1.Cl (stereo not shown)	-62.4%
CCOC(=O)c1sc(=N)n(-c2ccc(OC)cc2)c1C	-4.06%
CCn1c(=O)c(C(=O)CN(C)Cc2ccc(F)cc2)c(N)n(Cc2ccccc2)c1=O	-71%
COc1ccccc1C(=O)NC(=O)CSc1nc(C)cs1	12%
